Results published in PubChem BioAssay.
The source made the active and inactive calls.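 The calls were made as follows, unless noted: active = inhibition of the reporter signal at or above 50%; inactive = inhibition below 50%.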

Tests used:
[1] = inhibitors of TNFa-induced NFkB p65 translocation, primary screen, imaging, HUVEC, MLSMR starter and 10KST1 sets (AID 438;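 active = inhibition above 20% together with a positive visual image hit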;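 also: compound added about 3h40 before a 20 min TNFalpha stimulation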;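 as to inhibition: signal is the nuclear over cytoplasmic p65 intensity ratio per well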); conditions: HUVEC TNFa-induced p65 nuclear translocation; cell count: measured here: nuclei count (cytotoxicity indicator), at 2.08 µM; inhibition: at 2 µM, stronger effect = higher value, 0% TNFa-plus-vehicle, 100% no-TNFa wells
[2] = inhibitors of mutant huntingtin aggregation, primary screen, imaging, exon1htt(103Q)mCFP cells, high-content imaging (AID 483;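 active = visual image review flags a hit and inhibition of aggregation exceeds 20%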;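 also: compound exposure lasted 3 days before fixation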;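 as to nuclei count: percent of the per-plate median nuclei count of sample wells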); conditions: exon1htt(103Q)mCFP cell line, aggregate imaging, at 2 µM; inhibition of aggregation: stronger effect = higher value; nuclei count: measured here: cell count, toxicity
[3] = inhibitors of E-selectin induction by TNFa, primary screen, imaging, HUVEC, immunofluorescence, MLSMR starter and 10KST1 sets (AID 487;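 active = visually confirmed hit in the image check and inhibition above 20%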;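 as to inhibition: signal is fraction of cell area covered by stained E-selectin grains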;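 as to nuclei count: 100% = median nuclei count of all wells on the same plate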); conditions: HUVEC TNFalpha-induced E-selectin immunofluorescence imaging, at 2 µM; inhibition: stronger effect = higher value; nuclei count: measured here: cell number, toxicity
[4] = molecular target: Voltage-gated potassium channel subunit beta-2 (Rattus norvegicus) (UniProt P62483); assay: KvBeta enzyme negative modulators, primary screen, biochemical, NADPH fluorescence (AID 622;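 active = fluorescence slope higher than the sample average by over 3 SD, cut at about -0.22 in these data, passing the limit was not always enough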;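 also: slope of raw intensity against log time taken from 70 to 1610 s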); conditions: recombinant KvBeta, 4-cyanobenzaldehyde reduction, at 10 µM, stronger effect = higher value
[5] = molecular target: Voltage-gated potassium channel subunit beta-2 (Rattus norvegicus) (UniProt P62483); assay: KvBeta positive modulators, primary screen, biochemical, NADPH fluorescence (AID 623;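 active = NADPH fluorescence slope more negative than the mean of all samples by about 3 SD, 99.7% confidence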;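 also: fluorescence intensity change per second fitted from 20 to 320 s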); conditions: Recombinant KvBeta, NADPH fluorescence decrease slope, 10 min; at 10 µM; stronger effect = lower value
[6] = molecular target: Alpha-2C adrenergic receptor (Homo sapiens) (UniProt P18825); assay: modulators of alpha2C/GIRK thallium flux, primary screen, cell-based, HEK293 alpha2C/GIRK1/2 (AID 624;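 active = fluorescence slope after compound addition differing from the mean of all screened samples at 99.7% confidence, in either direction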;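 also: slope of fluorescence ratio to pre-addition baseline per second over 15 to 24 s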); conditions: thallium flux BTC fluorescence, at 10 µM, actives lie on both sides
[7] = inhibitors of Sendai virus-induced IRF3 signaling, primary screen, TLR/RLR signaling modifier project, cell-based, Sendai virus stimulus, luciferase, 10K MLSCN set (AID 602276;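 active = inhibition at or above 50% at 10 µM; inactive = inhibition below 50%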;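 also: firefly luciferase from ISG56 promoter only with Renilla not read in this screen; 0% = Sendai virus plus DMSO and 100% = medium plus DMSO without virus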); conditions: HEK293 RL24 IRF3 luciferase reporter, at 10 µM, stronger effect = higher value
[8] = inhibitors of poly I:C-induced TLR3 signaling, primary screen, cell-based, poly I:C stimulus, luciferase, 10K MLSCN set (AID 602277); conditions: HEK293-TLR3 RL24 IRF3 luciferase reporter, at 10 µM, stronger effect = higher value

Sequence of Voltage-gated potassium channel subunit beta-2 (Rattus norvegicus) (P62483 whole entry, looked up): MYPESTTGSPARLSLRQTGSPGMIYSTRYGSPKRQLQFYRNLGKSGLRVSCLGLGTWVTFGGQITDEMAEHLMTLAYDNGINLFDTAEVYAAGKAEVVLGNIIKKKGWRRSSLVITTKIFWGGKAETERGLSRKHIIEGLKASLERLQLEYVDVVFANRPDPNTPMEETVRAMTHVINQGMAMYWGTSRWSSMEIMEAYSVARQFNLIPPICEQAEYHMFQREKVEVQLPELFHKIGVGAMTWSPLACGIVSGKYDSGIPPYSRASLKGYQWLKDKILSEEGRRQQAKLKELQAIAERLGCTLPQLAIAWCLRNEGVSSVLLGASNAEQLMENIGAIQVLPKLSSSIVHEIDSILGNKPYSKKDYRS
Sequence of Alpha-2C adrenergic receptor (Homo sapiens) (P18825 whole entry, looked up): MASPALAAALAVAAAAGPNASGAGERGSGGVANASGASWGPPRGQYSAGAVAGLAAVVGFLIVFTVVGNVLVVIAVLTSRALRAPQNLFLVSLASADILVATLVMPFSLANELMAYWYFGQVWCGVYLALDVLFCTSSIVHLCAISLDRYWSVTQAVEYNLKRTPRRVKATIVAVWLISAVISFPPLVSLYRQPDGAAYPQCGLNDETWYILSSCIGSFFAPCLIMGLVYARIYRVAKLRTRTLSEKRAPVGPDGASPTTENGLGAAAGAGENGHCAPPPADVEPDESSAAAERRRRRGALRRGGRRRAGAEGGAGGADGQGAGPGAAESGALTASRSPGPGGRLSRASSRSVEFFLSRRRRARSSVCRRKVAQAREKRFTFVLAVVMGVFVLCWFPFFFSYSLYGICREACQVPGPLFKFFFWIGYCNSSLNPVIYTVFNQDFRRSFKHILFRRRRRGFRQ

Compound | cell count [1] | inhibition [1] | inhibition of aggregation [2] | nuclei count [2] [%] | inhibition [3] | nuclei count [3] [%] | fluorescence slope [4] | NADPH fluorescence slope [5] | slope [6] | inhibition [7] | inhibition [8]
CC1CCCCC1NC(=O)c1ccc(N2CCCC2=O)cc1 (stereo not drawn) | 536 | -21.7% (inactive) | -20.5% (inactive) | 142 | -20.8% (inactive) | 103 | -0.51 (inactive) | 3.4e-05 (inactive) | 0.00599 (inactive) | 5.47% (inactive) | -5.67% (inactive)
CCN(CC)S(=O)(=O)c1ccc2oc(C(=O)N3CCOCC3)c(C)c2c1 | 638 | -12% (inactive) | 5.2% (inactive) | 107 | -96.2% (inactive) | 92.5 | -0.543 (inactive) | -2.8e-06 (inactive) | 0.00418 (inactive) | -1.83% (inactive) | 2.02% (inactive)
CCOC(=O)C1=C(O)C(=O)N(c2ccc(S(N)(=O)=O)cc2)C1c1ccccc1 (stereo not drawn) | 431 | -0.4% (inactive) | -10.8% (inactive) | 108 | -31.8% (inactive) | 117 | -0.61 (inactive) | -1.5e-05 (inactive) | 0.00391 (inactive) | 2.23% (inactive) | -14.6% (inactive)
COCCn1nnnc1C(c1ccccc1OC)N1CCc2ccccc2C1 (stereo not drawn) | 511 | -3.6% (inactive) | 37.6% (inactive) | 105 | -89.6% (inactive) | 96.1 | -0.322 (inactive) | -5e-05 (inactive) | 0.00407 (inactive) | 16.5% (inactive) | 32.8% (inactive)
O=C1c2ccccc2CN1CCNS(=O)(=O)c1ccc(Cl)cc1 | 414 | -1% (inactive) | -2.3% (inactive) | 101 | -1.7% (inactive) | 97 | -0.389 (inactive) | -7.9e-06 (inactive) | 0.00712 (inactive) | 14.1% (inactive) | 25.9% (inactive)
O=C(Nc1ccc(N2CCOCC2)cc1)C1CC1 | 344 | 3.5% (inactive) | 25% (inactive) | 83.9 | -16.5% (inactive) | 121 | -0.39 (inactive) | -2.3e-05 (inactive) | 0.00566 (inactive) | 6.17% (inactive) | -13.8% (inactive)
CC(=O)Nc1c(C(=O)O)[nH]c2ccccc12 | 463 | -9.1% (inactive) | -7.5% (inactive) | 96 | -46.4% (inactive) | 104 | -0.367 (inactive) | -2e-05 (inactive) | 0.00513 (inactive) | 0.607% (inactive) | 19.4% (inactive)
CCn1c(=O)c(C(=O)Nc2cccnc2)c(O)c2ccccc21 | 362 | 4.1% (inactive) | 7% (inactive) | 105 | -39.9% (inactive) | 107 | -0.465 (inactive) | -4.5e-05 (inactive) | 0.00569 (inactive) | -1.35% (inactive) | -9.19% (inactive)
Cn1c(=O)c2c(nc(NCc3ccccc3)n2CCCc2ccccc2)n(C)c1=O | 759 | -1.6% (inactive) | 5.6% (inactive) | 101 | -77.1% (inactive) | 121 | -0.521 (inactive) | -1.3e-05 (inactive) | 0.00474 (inactive) | 16.3% (inactive) | 26.8% (inactive)
COc1cc2c(cc1OC)C(c1cccnc1)CC(=O)N2 (stereo not drawn) | 481 | -7.4% (inactive) | -12.3% (inactive) | 71.7 | -30.8% (inactive) | 117 | -0.513 (inactive) | -2.9e-05 (inactive) | 0.00629 (inactive) | 9.14% (inactive) | 14.4% (inactive)
COc1ccc2nc(NC(=O)c3ccoc3C)sc2c1 | 362 | 1.4% (inactive) | -11.6% (inactive) | 106 | -75.7% (inactive) | 118 | -0.38 (inactive) | -2.2e-05 (inactive) | 0.00322 (inactive) | -30.4% (inactive) | -105% (inactive)
CCCCn1c(CN2CCN(c3ccccc3)CC2)nc2c1c(=O)n(C)c(=O)n2C | 702 | -11.5% (inactive) | -3.7% (inactive) | 90.6 | -17.7% (inactive) | 117 | -0.542 (inactive) | -4.7e-05 (inactive) | 0.00817 (inactive) | 1.46% (inactive) | -8.66% (inactive)
CC(OC(=O)C1CC=CCC1C(N)=O)C(Cl)=C(Cl)Cl (stereo not drawn) | 326 | 1.3% (inactive) | -6% (inactive) | 108 | -94.9% (inactive) | 132 | -0.506 (inactive) | -1.1e-05 (inactive) | 0.00744 (inactive) | -2.75% (inactive) | 6.78% (inactive)
